# According to PubChem BioAssay AID624325 (Sanford-Burnham Center for Chemical Genomics, 2012):
# The campaign covered roughly 2,300 compounds. About 1,000 (43%) were called active. The set was probably picked from earlier hits. Only a sample is shown. A number with no mark means an inactive call.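 How the source made its calls: active means compounds inhibiting the enzyme by at least 50% at 15 µM in any one of the replicates; inactive means the rest.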
# Target: Fatty acid synthase (Homo sapiens) (UniProt P49327)
# Sequence (P49327 whole entry, looked up, the tested form may be a part): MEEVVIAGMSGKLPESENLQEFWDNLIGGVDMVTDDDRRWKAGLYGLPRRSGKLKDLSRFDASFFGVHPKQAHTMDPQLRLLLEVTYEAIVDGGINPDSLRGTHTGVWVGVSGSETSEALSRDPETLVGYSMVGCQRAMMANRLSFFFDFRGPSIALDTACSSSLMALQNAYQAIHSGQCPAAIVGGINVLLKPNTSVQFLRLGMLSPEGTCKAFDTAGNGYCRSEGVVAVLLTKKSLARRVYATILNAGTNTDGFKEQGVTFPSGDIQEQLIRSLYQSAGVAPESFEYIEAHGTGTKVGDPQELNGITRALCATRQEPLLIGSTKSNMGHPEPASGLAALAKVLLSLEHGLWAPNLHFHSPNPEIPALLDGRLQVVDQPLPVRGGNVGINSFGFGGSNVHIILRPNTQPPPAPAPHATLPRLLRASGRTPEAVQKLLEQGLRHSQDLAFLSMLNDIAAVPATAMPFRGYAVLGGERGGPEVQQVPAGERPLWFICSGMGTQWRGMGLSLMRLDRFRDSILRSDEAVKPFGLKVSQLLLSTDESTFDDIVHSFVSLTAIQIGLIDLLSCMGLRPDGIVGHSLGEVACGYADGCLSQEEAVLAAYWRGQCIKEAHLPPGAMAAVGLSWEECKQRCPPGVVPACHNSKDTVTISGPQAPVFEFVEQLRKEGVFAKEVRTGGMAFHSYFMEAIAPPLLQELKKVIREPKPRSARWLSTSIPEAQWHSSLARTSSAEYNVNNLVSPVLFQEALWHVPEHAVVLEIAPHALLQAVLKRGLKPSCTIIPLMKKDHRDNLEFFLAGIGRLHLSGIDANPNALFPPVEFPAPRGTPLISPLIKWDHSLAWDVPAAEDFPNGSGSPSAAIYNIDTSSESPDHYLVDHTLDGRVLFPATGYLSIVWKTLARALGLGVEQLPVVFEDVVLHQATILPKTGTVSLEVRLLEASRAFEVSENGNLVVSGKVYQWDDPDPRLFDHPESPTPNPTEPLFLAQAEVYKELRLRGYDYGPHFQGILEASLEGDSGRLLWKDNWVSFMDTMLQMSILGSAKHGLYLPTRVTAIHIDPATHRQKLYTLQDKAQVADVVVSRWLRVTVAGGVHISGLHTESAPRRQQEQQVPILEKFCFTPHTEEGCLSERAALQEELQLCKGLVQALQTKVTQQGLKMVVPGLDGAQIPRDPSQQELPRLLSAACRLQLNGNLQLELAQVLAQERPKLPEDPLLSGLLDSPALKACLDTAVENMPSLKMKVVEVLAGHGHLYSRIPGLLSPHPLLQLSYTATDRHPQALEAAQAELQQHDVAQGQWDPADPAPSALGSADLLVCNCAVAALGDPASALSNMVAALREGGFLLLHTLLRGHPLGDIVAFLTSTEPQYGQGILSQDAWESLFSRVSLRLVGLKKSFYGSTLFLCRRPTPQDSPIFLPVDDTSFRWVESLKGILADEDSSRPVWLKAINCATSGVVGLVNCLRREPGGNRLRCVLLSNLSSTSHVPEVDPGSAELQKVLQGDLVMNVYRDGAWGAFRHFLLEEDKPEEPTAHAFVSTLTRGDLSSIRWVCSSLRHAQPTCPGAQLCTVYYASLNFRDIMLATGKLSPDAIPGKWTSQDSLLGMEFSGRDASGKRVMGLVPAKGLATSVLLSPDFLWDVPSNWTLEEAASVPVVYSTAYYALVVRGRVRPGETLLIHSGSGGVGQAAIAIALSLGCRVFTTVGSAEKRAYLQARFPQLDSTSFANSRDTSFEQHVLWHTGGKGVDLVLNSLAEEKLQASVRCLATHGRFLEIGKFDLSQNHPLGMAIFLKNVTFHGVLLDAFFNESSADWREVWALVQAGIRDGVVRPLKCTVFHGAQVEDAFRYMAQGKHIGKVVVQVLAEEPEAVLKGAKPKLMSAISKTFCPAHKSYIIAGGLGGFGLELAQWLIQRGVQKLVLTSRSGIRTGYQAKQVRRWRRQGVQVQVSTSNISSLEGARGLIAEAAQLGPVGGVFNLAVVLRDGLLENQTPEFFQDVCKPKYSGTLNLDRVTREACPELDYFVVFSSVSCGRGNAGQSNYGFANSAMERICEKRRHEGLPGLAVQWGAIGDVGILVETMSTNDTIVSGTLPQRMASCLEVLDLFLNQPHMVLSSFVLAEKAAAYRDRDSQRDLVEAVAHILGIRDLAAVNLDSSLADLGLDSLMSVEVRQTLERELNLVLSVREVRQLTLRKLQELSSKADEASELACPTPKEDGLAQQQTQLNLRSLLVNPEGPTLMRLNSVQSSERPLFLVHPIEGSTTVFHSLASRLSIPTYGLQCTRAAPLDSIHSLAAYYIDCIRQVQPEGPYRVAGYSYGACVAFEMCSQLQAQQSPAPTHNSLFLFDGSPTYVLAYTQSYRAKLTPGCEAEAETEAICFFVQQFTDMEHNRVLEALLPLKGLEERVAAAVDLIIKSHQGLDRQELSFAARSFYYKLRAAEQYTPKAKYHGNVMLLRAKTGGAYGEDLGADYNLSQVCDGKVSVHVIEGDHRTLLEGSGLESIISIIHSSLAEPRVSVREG
# Assay: FAS thioesterase domain inhibitors, confirmation, biochemical, fluorescence intensity, single concentration (AID 624325);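 further: 0% = enzyme with DMSO only and 100% = wells lacking enzyme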
# Conditions: recombinant FAS-TE, OMFH fluorogenic substrate, at 15 µM, stronger effect = higher value
row,SMILES,inhibition
1,CCOC(=O)[C@]12Cc3ccccc3[C@H]1N(C1CCCCC1)C(=O)c1cc(OC)ccc12,53% (active)
2,COc1cccc(C(c2nnnn2-c2ccc3c(c2)OCCO3)N2CCC3(CC2)C(=O)NCN3c2ccccc2)c1OC (stereo not drawn),8.72%
3,COc1ccc(-n2nnnc2C(c2cccc3ccccc23)N2CCC(n3c(=O)[nH]c4ccccc43)CC2)cc1 (stereo not drawn),34.4%
